Screens (PubChem)
The sample as a whole holds a higher share of hits than the screen did.
IMPase cell inh – cell-permeable inhibitors of inositol monophosphatase (IMPase); inhibition (IP1 accumulation), % at 46.1 µM; CHO-M1 cells, IP1 accumulation, HTRF TR-FRET ratio; P97697; 120,000 tested, under 10 active; active = well fitted curve in the direction sought with a large enough effect in the signal ratio, not every such curve was filed as active; inconclusive = small, poorly fitted or top-dose-only effect, or a change in a side signal; inactive = no such curve, though single readings can be large or run the other way; the % refers to the signal ratio;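 also: cells stimulated with carbachol in lithium chloride buffer; plate controls were DMSO basal wells for no effect and reference inhibitor wells for full effect; higher means more IMPase inhibition seen as more IP1 and lower FRET ratio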
Target sequence (P97697 whole entry, looked up): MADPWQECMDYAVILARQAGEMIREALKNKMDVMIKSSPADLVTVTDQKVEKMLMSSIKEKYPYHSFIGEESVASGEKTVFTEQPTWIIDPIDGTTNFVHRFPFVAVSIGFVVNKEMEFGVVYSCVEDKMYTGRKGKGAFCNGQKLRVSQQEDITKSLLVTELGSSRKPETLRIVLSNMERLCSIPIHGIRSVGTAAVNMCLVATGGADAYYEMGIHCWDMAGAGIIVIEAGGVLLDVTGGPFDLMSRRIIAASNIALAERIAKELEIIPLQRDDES
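Cellular IMPase inhibition is scored as a rise in cytosolic IP1, detected by competitive TR-FRET between d2-labelled IP1 and a europium anti-IP1 antibody. M1-expressing CHO cells were stimulated with carbachol for 30 min at 37C, with lithium (50 mM LiCl) present in the buffer.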
PNC inhibitor – inhibitors of perinucleolar compartment assembly | activity change (PNC), negative = inhibition, % at 10 µM | hit rate 3.1% among 140,000 | PC3M PTB-GFP, PNC prevalence imaging, 16 h; hits give low values | AID 2417;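 active = readout at or below -70, meaning at least 70% loss of cells showing the perinucleolar compartment, a nuclear body marking cancer cells; inconclusive = readout between -30 and a set limit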;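 also: plate controls were DMSO wells for no effect and camptothecin positive control wells for full effect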
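Compounds are pinned in duplicate onto adhered PC3M cells stably expressing GFP-tagged PTB and incubated 16 h at 37 C. Cells are then fixed, nuclei stained with Hoechst, and PNC-positive cells counted.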
LMNA splice mod – changes lamin A minigene splicing in HeLa cells; HeLa LMNA splicing GFP/RFP minigene ratio, 48 h; Potency, µM (doses to about 46.1 µM), for the others: top-dose ratio change, negative = inhibition, usual class: inhibitors; hit rate 0.01% among 200,000; AID 1487; active = well fitted inhibition curve with a large enough effect in the signal ratio, with a control signal flat, not every such curve was filed as active; inconclusive = small, poorly fitted or top-dose-only effect, or effect the other way, or a change in a side signal; the % refers to the signal ratio; also: potency is read from the fitted curve at half-maximal effect
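S3 HeLa stable clones carrying a lamin A-EGFP splicing minigene plus DsRed2 were seeded at 600 cells/well in Opti-MEM with 2% FBS, pin-dosed and incubated 48 h at 37°C. Acumen cytometry (488 nm) gave the GFP/RFP total-intensity ratio.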
* hit, by the source's call; [ ] = dose if it differs, or a comment. Unless noted, % is scaled to controls: 0 for no effect and ±100 for the full control effect.

Results for O=C1CC(N2CCC(O)CC2)C(=O)N1c1ccc(Br)cc1 (stereo not given) ?
IMPase cell inh: -3; PNC inhibitor: 11; LMNA splice mod: -1%

What do the screens show for `S=C(NCc1cccc(Cl)c1)NC1CCCCC1`?
PNC inhibitor: -109*; LMNA splice mod: inconclusive

Results for O=C(NC1CC(=O)N(c2ccccc2)C1)C(c1ccccc1)c1ccccc1 (stereo not given) ?
LMNA splice mod: -8%[46 µM]

How did Cc1ccc(CCNC(=O)c2cccc(Nc3nc4ccccc4nc3-n3nc(C)cc3C)c2)cc1 do in these assays?
IMPase cell inh: -2

What do the screens show for `CC(C)OC(=O)/C(=C/c1cccnc1)NC(=O)c1ccccc1`?
IMPase cell inh: -7; PNC inhibitor: -92*; LMNA splice mod: -14%

Results for Cc1ccc(CNC(=O)C2CCCN(S(=O)(=O)c3ccc4c(ccn4C)c3)C2)cc1 (stereo not given) ?
LMNA splice mod: -3%[46 µM]

How did Cc1cccc(Nc2nnc(SCC(=O)Nc3ccccc3[N+](=O)[O-])s2)c1C do in these assays?
PNC inhibitor: 65; LMNA splice mod: inconclusive

What do the screens show for `O=C(NC1CCCCC1)N1CCCCCCC1`?
IMPase cell inh: 3; PNC inhibitor: 17; LMNA splice mod: 7%

What do the screens show for `COc1cccc(C2C(C#N)=C(N)N(c3ncn[nH]3)C3=C2C(=O)CCC3)c1` (stereo not given)?
PNC inhibitor: inconclusive; LMNA splice mod: 3%

Results for COc1ccc(C)cc1NC(=O)N1CCC(CN2CCC(C)CC2)CC1 ?
LMNA splice mod: 8%[46 µM]

Results for CCOC(=O)c1sc(/N=C/c2c(C)[nH]n(-c3ccccc3)c2=O)c(C#N)c1C ?
IMPase cell inh: -3; PNC inhibitor: -112*; LMNA splice mod: 1%

How did NC(=O)CN1CCOCCOCCN(CC(N)=O)CCOCCOCC1 do in these assays?
IMPase cell inh: -2; PNC inhibitor: -106*; LMNA splice mod: -4%

What do the screens show for `Cc1sc(NC(=O)Cc2ccc3c(c2)OCO3)nc1-c1ccc2c(c1)CCN2C(=O)c1cccc(F)c1`?
IMPase cell inh: 8; PNC inhibitor: -119*; LMNA splice mod: inconclusive

What do the screens show for `O=c1cc(-c2ccccc2)nc2nc(SCc3ccccc3)[nH]n12`?
IMPase cell inh: -1; PNC inhibitor: inconclusive; LMNA splice mod: -4%

How did CCCSc1nc2c(cnn2-c2ccc(C)c(C)c2)c(=O)[nH]1 do in these assays?
IMPase cell inh: -1; PNC inhibitor: -95*; LMNA splice mod: -1%

How did COc1ccccc1N(CC(=O)NCCC1=CCCCC1)S(=O)(=O)c1ccccc1 do in these assays?
LMNA splice mod: 8%[46 µM]

Results for Cc1ccc(S(=O)(=O)NC2CCC(C(=O)O)CC2)cc1 (stereo not given) ?
IMPase cell inh: 3; PNC inhibitor: -103*; LMNA splice mod: 14%

How did N#C/C(=C\c1cn(Cc2ccc(C#N)cc2)c2ccccc12)C(=O)NCc1cccs1 do in these assays?
PNC inhibitor: -116*; LMNA splice mod: -5%

What do the screens show for `CCOC(=O)CCCCCCCCCCCCC1C=CCC1` (stereo not given)?
LMNA splice mod: 2%

Results for Cc1cccc(C)c1OCC(=O)Nc1c(C(=O)c2ccc(Br)cc2)oc2ccccc12 ?
IMPase cell inh: -2

How did COc1cc(COCC(O)CN2CCOCC2)cc(OC)c1OC (stereo not given) do in these assays?
IMPase cell inh: -1; PNC inhibitor: -7; LMNA splice mod: -3%

Results for COc1cccc(NC(=O)C(Cc2ccccc2)NC(=O)C2CCC(C)CC2)c1 (stereo not given) ?
IMPase cell inh: 6; PNC inhibitor: -119*; LMNA splice mod: inconclusive

How did Cc1ccc(-c2cc(C(F)(F)F)n3ncc(C(=O)N4CCCc5ccccc54)c3n2)cc1 do in these assays?
IMPase cell inh: -8; PNC inhibitor: -100*; LMNA splice mod: 6%

Results for CC(C)(C)C(=O)Nc1ccc2nc(SCCOc3ccccc3Cl)sc2c1 ?
LMNA splice mod: 8%[46 µM]

What do the screens show for `c1cnc2ccc(C(c3nnnn3C3CCCC3)N3CCSCC3)cc2c1` (stereo not given)?
IMPase cell inh: 6; PNC inhibitor: -119*; LMNA splice mod: -22%

How did O=C(O)c1ccc(S(=O)(=O)NC2CCCCC2)cc1 do in these assays?
IMPase cell inh: 8; PNC inhibitor: 22; LMNA splice mod: -1%

What do the screens show for `COC(=O)c1ccc(C2Nc3c(C)cc(C)cc3C3C=CCC32)cc1` (stereo not given)?
IMPase cell inh: 2

What do the screens show for `C/C(CCC(=O)O)=N/Nc1ccc([N+](=O)[O-])cc1[N+](=O)[O-]`?
PNC inhibitor: -87*; LMNA splice mod: 2%

How did Cc1cccc(NC(=S)NC2CC3CCCC(C2)N3Cc2cccs2)c1C (stereo not given) do in these assays?
IMPase cell inh: 7; PNC inhibitor: 70; LMNA splice mod: 6%

How did CCC(C)Nc1nc(OCC(F)(F)F)nc(OCC(F)(F)F)n1 (stereo not given) do in these assays?
IMPase cell inh: 3; PNC inhibitor: 50; LMNA splice mod: 17%

How did CCOC(=O)c1cc(-c2ccccc2)n(CC(=O)Nc2ccc(OC)c(OC)c2)c1C do in these assays?
PNC inhibitor: -88*; LMNA splice mod: inconclusive

What do the screens show for `CSc1nnc(Cn2c(=O)sc3ccccc32)n1-c1ccccc1`?
IMPase cell inh: -3; PNC inhibitor: -106*; LMNA splice mod: 0%

Results for CCCCNC(=O)CSc1nc(O)cc(=O)n1C1CCCC1 ?
LMNA splice mod: -9%[46 µM]

How did O=C(NNC1=NCCC1)c1cccc(S(=O)(=O)N2CCOCC2)c1 do in these assays?
IMPase cell inh: 0; PNC inhibitor: 12; LMNA splice mod: -12%

What do the screens show for `N#CC1=C(S)N(c2ccc(F)cc2)C(c2cccs2)NC1=O` (stereo not given)?
IMPase cell inh: -4; PNC inhibitor: 23; LMNA splice mod: -3%

How did CCCNC(=O)OCc1cccnc1Sc1ccc(C)cc1 do in these assays?
LMNA splice mod: 4%[9.22 µM]

What do the screens show for `COCCNc1ncnc2onc(-c3ccc(F)cc3)c12`?
LMNA splice mod: 11%[46 µM]

How did COc1ccc(OC)c(CNC(=O)Nc2cn(CC(C)C)c(=O)c3ccccc23)c1 do in these assays?
LMNA splice mod: 7%[46 µM]

Results for CN1c2ccccc2C(C)(C)C12CC(c1ccc(Cl)c(S(=O)(=O)N3CCCC3)c1)=NO2 (stereo not given) ?
PNC inhibitor: -121*; LMNA splice mod: inconclusive

How did Oc1ccc(/C=C/c2ccc3ccccc3n2)cc1 do in these assays?
LMNA splice mod: 13µM*

How did CC(C)NC(=O)Cn1cc(C(=O)C2CC2)c2ccccc21 do in these assays?
LMNA splice mod: 17%[46 µM]

How did COc1ccc(-c2cc(C(=O)OCC(=O)Nc3cc(C)on3)c3ccccc3n2)cc1OC do in these assays?
IMPase cell inh: -1; PNC inhibitor: 26; LMNA splice mod: -5%[0.0737 µM]

How did CCOC(=O)Nc1ccc2c(CN3C(=O)NC4(CCCC4)C3=O)cc(=O)oc2c1 do in these assays?
IMPase cell inh: -15; PNC inhibitor: -100*; LMNA splice mod: -4%

What do the screens show for `COc1ccc(OC)c(CNC(=O)C2CCN(S(=O)(=O)c3ccc4[nH]c(=O)oc4c3)CC2)c1`?
LMNA splice mod: -13%[46 µM]

How did CCOC(=O)N1CCN(S(=O)(=O)c2ccc(OCC(=O)OC)cc2)CC1 do in these assays?
IMPase cell inh: -5; PNC inhibitor: 24; LMNA splice mod: -12%
